The values below come from PubChem BioAssay (NCATS).

What all share (experiment): qHTS profiling for inhibitors of Plasmodium falciparum proliferation (AID 504749); also: nearly all actives have a fitted effect of over 60% in size
Holding throughout (settings): P. falciparum in erythrocytes, SYBR Green DNA, 72 h; series mostly up to 12.8 µM
For orientation: Quantitative high-throughput screening tests each substance at several concentrations.

For one experiment, the system named is CP185. Put shortly: (§1)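 Three-day growth assay of blood-stage parasites in erythrocytes (0.3% parasitemia, 2.5% hematocrit) at 37 C, 5% CO2, quantified by SYBR Green DNA staining after overnight detergent lysis.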
The subject of a further experiment is CP194. The gist of the method:
as §1

Another experiment has as its system CP201. The gist of the method: as §1
The next experiment deals with CP203. The gist of the method:
as §1

The subject of the next experiment is CP211. Put shortly:
as §1

Another experiment has as its system CP252. Put shortly:
as §1

The next experiment deals with CP260. Put shortly:
as §1

For the next experiment, the system named is CP268. The gist of the method:
as §1

For the next experiment, the system named is CP286. Put shortly: as §1
The test system of another experiment is CP291. Put shortly:
as §1

The subject of a further experiment is CP305. The gist of the method:
as §1

The test system of a further experiment is CP325. The gist of the method:
as §1

The next experiment deals with CP329. Put shortly: as §1
The subject of another experiment is DFO2036. Put shortly: as §1
For another experiment, the system named is DIV14. Put shortly: as §1
In the next experiment the test system is DIV30. Put shortly: as §1
Another experiment deals with ECU. Put shortly:
as §1

In a further experiment the test system is HB3. Put shortly:
as §1

The test system of a further experiment is TAB113. The gist of the method: as §1
Another experiment has as its system ICS. Put shortly: as §1

Records with an inconclusive call do not appear. Activity calls are given as the source filed them. Calls follow the shape of the dose curve; as a rule, active = well fitted inhibition curve with a large enough effect; inconclusive = small, poorly fitted or top-dose-only effect; inactive = flat fitted curve, though single readings scatter.
Potency is read from the fitted curve at half-maximal effect.

Turning to `CC(=O)[C@@H]1CC[C@@H]2[C@@H]3C[C@H](C)C4=CC(=O)CC[C@@]4(C)[C@H]3[C@H](O)C[C@]21C`, the Potency entry in the experiment on CP185, with CP194, with CP201, in the experiment on CP203, with CP211 and with CP252 was “inactive” throughout. Moreover, the Potency result with CP260, with CP268, with CP286, in the experiment on CP291, in the experiment with CP305 and in the experiment on CP325 was “inactive” throughout. Besides, the Potency result with CP329, in the experiment with DFO2036, in the experiment with DIV14, in the experiment on DIV30, in the experiment on ECU and in the experiment on HB3 was “inactive” throughout. Further, the Potency result with TAB113 was “inactive”.
As to `C[C@@]12CC[C@H]3[C@@H](CCC4=CC(=O)CC[C@]43C)[C@H]1CC[C@H]2C(=O)CO`, the Potency entry in the experiment on CP185, in the experiment on CP194, in the experiment with CP201, in the experiment on CP211, in the experiment on CP252 and in the experiment on CP260 was “inactive” in each case. In addition, the Potency result in the experiment on CP268, with CP286, with CP291, with CP305, with CP325 and in the experiment with CP329 was “inactive” throughout. Besides, the Potency result in the experiment on DFO2036, in the experiment with DIV30 and with HB3 was “inactive” throughout. Further, in the experiment with ICS, the Potency was 3.55 µM (active).
Regarding `CCOC(=O)[C@H](CCc1ccccc1)N[C@@H](C)C(=O)N1[C@H](C(=O)O)C[C@H]2CCC[C@@H]21`, the Potency result in the experiment on CP185, in the experiment with CP194, in the experiment with CP201, in the experiment with CP203, with CP211 and with CP252 was “inactive” in each case. Besides, the Potency entry in the experiment with CP260, in the experiment on CP268, in the experiment on CP286, with CP291, in the experiment with CP305 and with CP325 was “inactive” each time. Moreover, the Potency entry with DFO2036, with DIV14, with ECU, in the experiment with HB3, in the experiment with ICS and with TAB113 was “inactive” in each case.
Regarding `CN(C)CCn1nnnc1SCC1=C(C(=O)O)N2C(=O)[C@@H](NC(=O)Cc3csc(N)n3)[C@@H]2SC1`, the Potency entry in the experiment on CP185, with CP194, in the experiment with CP201, in the experiment with CP203, in the experiment with CP211 and in the experiment with CP252 was “inactive” in each case. Further, the Potency entry in the experiment on CP268, in the experiment on CP286, with CP291, in the experiment with CP305, in the experiment with CP325 and with CP329 was “inactive” each time. For the same molecule, the Potency in the experiment on ICS is 2.51 µM (active).
As for `CC(=O)C[C@H](c1ccc([N+](=O)[O-])cc1)c1c(O)c2ccccc2oc1=O`, the Potency entry with CP185, with CP194, in the experiment on CP201, in the experiment on CP203, with CP211 and in the experiment on CP252 was “inactive” throughout. In addition, the Potency entry in the experiment with CP260, in the experiment with CP268, in the experiment on CP286, in the experiment on CP291, in the experiment on CP305 and with CP325 was “inactive” throughout. The Potency entry with CP329, in the experiment with DFO2036, with DIV14, with DIV30, in the experiment on ECU and in the experiment with HB3 was “inactive” throughout. The Potency result in the experiment on ICS and with TAB113 was “inactive” each time.
As to `C[C@@H](C(=O)O)c1ccc(C(=O)c2ccccc2)s1`, the Potency result in the experiment on CP185, with CP194, in the experiment on CP201, in the experiment with CP203, in the experiment with CP211 and with CP252 was “inactive” each time. The Potency entry with CP260, in the experiment with CP268, in the experiment on CP286, in the experiment with CP291, in the experiment with CP305 and in the experiment on CP325 was “inactive” each time. In addition, the Potency entry in the experiment with CP329, with DFO2036, with DIV14, in the experiment with DIV30, in the experiment with ECU and in the experiment with HB3 was “inactive” in each case. The Potency result with ICS and with TAB113 was “inactive” in each case.
Take `COc1c(O[C@H]2O[C@@H](CO)[C@@H](O)[C@@H](O)[C@@H]2O)cc2c(c1OC)-c1ccc(SC)c(=O)cc1[C@H](NC(C)=O)CC2`: the Potency entry with CP185, with CP194, in the experiment with CP201, with CP203, in the experiment with CP211 and in the experiment on CP252 was “inactive” each time. Further, the Potency result with CP268, with CP286, in the experiment with CP291, in the experiment with CP305, in the experiment on CP325 and with CP329 was “inactive” throughout. Further, the Potency result in the experiment on DFO2036, in the experiment on DIV14, in the experiment on DIV30, in the experiment on ECU, with HB3 and with ICS was “inactive” in each case. The Potency result in the experiment on TAB113 was “inactive”.
As to `CC(=O)OCC(=O)[C@@]1(O)[C@H](C)C[C@@H]2[C@H]3CCC4=CC(=O)C=C[C@]4(C)[C@]3(F)[C@@H](O)C[C@@]21C`, the Potency result in the experiment on CP185, in the experiment on CP194, in the experiment on CP201, with CP203, with CP211 and with CP252 was “inactive” each time. Also, the Potency entry in the experiment on CP260, with CP268, in the experiment on CP286, in the experiment on CP291, in the experiment with CP305 and with CP325 was “inactive” each time. Further, the Potency entry in the experiment on CP329, in the experiment on DFO2036, in the experiment on DIV14, in the experiment with DIV30, in the experiment on ECU and with HB3 was “inactive” throughout. Moreover, the Potency entry in the experiment with ICS and with TAB113 was “inactive” each time.
Consider `C[C@H](C(=O)O)c1cccc(Oc2ccccc2)c1`, for which the Potency result in the experiment on CP185, with CP194, in the experiment on CP201, in the experiment on CP203, in the experiment on CP211 and in the experiment on CP252 was “inactive” each time. The Potency result in the experiment with CP260, in the experiment with CP268, with CP286, in the experiment on CP291, in the experiment with CP305 and in the experiment with CP325 was “inactive” in each case. The Potency result in the experiment with CP329, in the experiment with DFO2036, with DIV14, in the experiment on DIV30, in the experiment with ECU and with HB3 was “inactive” in each case. Also, the Potency entry in the experiment on ICS and in the experiment on TAB113 was “inactive” throughout.
Take `CC1(C)O[C@H]2C[C@@H]3[C@H]4CCC5=CC(=O)CC[C@@]5(C)[C@]4(F)[C@@H](O)C[C@@]3(C)[C@@]2(C(=O)CCl)O1`: the Potency is 3.55 µM (active) with CP252; 3.16 µM (active) in the experiment with CP260; 5.1 µM (active) in the experiment on DIV14; 5.73 µM (active) in the experiment on DIV30; 0.891 µM (active) with ICS. Also, the Potency result in the experiment with CP329 and with ECU was “inactive” in each case.
As for `C[C@@H]1Cc2ccccc2N1NC(=O)c1ccc(Cl)c(S(N)=O)c1` (stereo not given in full), the Potency result with CP185, in the experiment on CP194, in the experiment with CP201, in the experiment with CP203, with CP211 and in the experiment on CP252 was “inactive” each time. For the same molecule, the Potency result with CP260, in the experiment with CP268, with CP286, in the experiment with CP291, with CP305 and in the experiment with CP329 was “inactive” in each case. For the same molecule, the Potency result with DFO2036, in the experiment with DIV14, in the experiment on DIV30, with ECU, in the experiment on HB3 and in the experiment with ICS was “inactive” each time. Besides, in the experiment on TAB113, the Potency result was “inactive”.
As for `C=CC1=C(C(=O)O)N2C(=O)[C@@H](NC(=O)/C(=N\OCC(=O)O)c3csc(N)n3)[C@@H]2SC1`, the Potency result in the experiment with CP185, in the experiment with CP194, in the experiment with CP201, in the experiment on CP203, in the experiment on CP211 and in the experiment with CP252 was “inactive” each time. The Potency result in the experiment on CP260, with CP286, in the experiment on CP291, in the experiment on CP305, with CP325 and in the experiment on CP329 was “inactive” throughout. In addition, the Potency entry with DFO2036, in the experiment on DIV14, in the experiment with DIV30, with ECU, in the experiment on HB3 and with ICS was “inactive” throughout. In the experiment on TAB113, the Potency entry is “inactive”.
As for `C[C@H]1CC[C@]2(OC1)O[C@@H]1C[C@@H]3[C@@H]4CC[C@H]5C[C@@H](O)CC[C@]5(C)[C@@H]4CC(=O)[C@@]3(C)[C@H]1[C@@H]2C`, the Potency entry in the experiment with CP185, with CP194, in the experiment with CP201, in the experiment with CP203, in the experiment with CP211 and in the experiment on CP252 was “inactive” in each case. In addition, the Potency entry in the experiment on CP260, in the experiment on CP268, with CP286, in the experiment on CP291, in the experiment on CP305 and in the experiment with CP325 was “inactive” each time. For the same molecule, the Potency entry in the experiment with CP329, in the experiment with DFO2036, in the experiment with DIV14, in the experiment on DIV30, in the experiment with ECU and with HB3 was “inactive” in each case. For the same molecule, the Potency entry in the experiment on ICS and in the experiment with TAB113 was “inactive” each time.
